Sampled rows, rich in hits. Any-hit rate of the full collection: about 21%.
Pf growth 48h – inhibits P. falciparum growth in the first generation, 48 h; P. falciparum luciferase growth in erythrocytes, 48 h; AID 504832; Potency, µM (doses to about 28.7 µM), for inactives: at the highest dose activity change, negative = inhibition, actives largely listed as inhibitors; 310,000 compounds, 5.9% hits; note: potency is the fitted concentration of half-maximal effect; % is set by controls: 0 for no effect and ±100 for the full control effect
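Read-out is firefly luciferase luminescence from an integrated reporter in P. falciparum, so falling signal marks reduced parasite growth. Infected erythrocytes were at 2% hematocrit and 0.1% parasitemia (final) in Albumax-supplemented RPMI 1640.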
Pf growth 96h – inhibits malaria parasite growth, 96 h; AID 504834; 320,000 compounds, 6.9% hits; P. falciparum luciferase reporter growth, 96 h; Potency, µM (top dose mostly 28.7 µM), inactives show at the top dose activity change, negative = inhibition, hits mostly inhibitors; note: potency is the fitted concentration of half-maximal effect; % is set by controls: 0 for no effect and ±100 for the full control effect
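96 h incubation, 37 C, 5% CO2, of luciferase-reporter P. falciparum-infected RBCs (2% hematocrit, 0.05% parasitemia final) with test compounds; endpoint luminescence.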
Cycloheximide cs – counter-screen hit for Shiga toxin inhibitors, cycloheximide. cell reporter, cycloheximide protein synthesis inhibition counterscreen. max response, %. 300,000 compounds, 12% hits; in the data active = max response mostly above about 13%, no sharp cut-off; inactive = mostly below about 14%; note: read at 38.3 µM for the half of the compounds with a filed dose; 0% is about no effect
Shiga inhibitor – inhibitors of Shiga toxin in Vero cells; inhibition, % at 38.7 µM; Vero cells, Shiga toxin protein synthesis inhibition reporter; AID 2315; 290,000 compounds, 9.2% hits; in the data active = inhibition mostly above about 28%, no sharp cut-off; inactive = mostly below about 43%; note: 0% is about no effect
NS1 inh – inhibitors of influenza NS1 protein function; Potency, µM (highest dose often 46.1 µM), inactives show at the highest dose activity, positive = more growth; 270,000 compounds, 0.4% hits; AID 2326; calls by dose curve; note: potency is the fitted concentration of half-maximal effect; actives are rising curves; nearly all actives have a fitted effect of over 50% in size
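Recovery from NS1-induced slow growth read by OD600 in budding yeast switched to galactose assay medium (pH 6.0, -URA) at 1:100 dilution. Compound 23 nl per well; the matching strain lacking NS1 serves as control.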
* marks the source's active call; other numbers are inactive results; u = inconclusive; x = no result given; ! = not active in a repeat; [ ] = dose if it differs, or a comment. Unless noted, calls come from the whole dose curve; as a rule, active = well fitted inhibition curve with a large enough effect; inconclusive = small, poorly fitted or top-dose-only effect, or another doubt; inactive = no such curve, though single readings can be large or run the other way.

SMILES	Pf growth 48h	Pf growth 96h	Cycloheximide cs	Shiga inhibitor	NS1 inh
Cn1cnc(S(=O)(=O)NC2CCN(Cc3ccccc3)CC2)c1	33%	u	-2	1	4%
Cn1c(SCC(=O)N2CCN(c3ccccc3)CC2)nnc1-c1c[nH]c2ccccc12	x	7.4µM*	-5	-11	13%
O=C(Nc1ccc(S(=O)(=O)N2CCCCC2)cc1)c1ccco1	u	-8%	1	1	-2%
COc1ccc(CC(=O)OCC(=O)NC(=O)NC23CC4CC(CC(C4)C2)C3)cc1	x	-3%	8	-18	6%
CC1CCN(Cc2ccc(NC(=O)C3CCN(c4nnc(-n5cccc5)s4)CC3)cc2)CC1	7.4µM*	8%	-5	-1	-4%
O=C(O)CCN1CCc2ccccc2C1c1cccs1 (stereo not given)	-14%	6%	-3	-3	x
CC(=O)C[C@@H](c1ccccc1)c1c(O)c2ccccc2oc1=O	x	x	1	-7	x
O=C(NNS(=O)(=O)c1ccc(F)cc1)c1ccc2c(c1)OCO2	4%	-1%	-1	10	-1%
CN(C)CCC#CC1(O)c2ccccc2-c2ccccc21	12%	58%	1	-10	-1%
CN(C)c1ccc(NC(=S)NC(=O)/C=C/c2ccco2)cc1	18%	u	1	16	x
COC(=O)CN1C(c2ccc(OC)cc2)=Nc2ccc(Cl)cc2C1c1ccccc1 (stereo not given)	15µM*	10µM*	-6	-6	4%
O=C(NCCc1ccccc1)c1ccc(=O)[nH]c1	24%	32%	26	57*	u
COc1ccccc1-c1nnc2sc(COc3ccc(Cl)cc3)nn12	u	u	1	-11	-85%
COCC(=O)Nc1nnc(C2CCCCC2)s1	72%	-18%	20*	53*	-7%
CCOc1ccc(-c2nnc(N)s2)cc1	68%	9%	25*	142*	-4%
Cc1sc2ncnc(N3CCN(Cc4ccccc4)CC3)c2c1-c1ccc(F)cc1	13µM*	13µM*	-8	2	2%
O=C(NCc1ccco1)C(=O)NCc1ccccc1Cl	21%	u	30*	24	3%
COc1ccc(C/C(C)=N/NC(=S)Nc2ccccc2F)cc1	145%	-14%	54*	91*	u
Cc1ccc(-c2cc(N)nc(-c3ccccc3)c2)cc1	-15%	-21%	28*	60*	-17%
CC(NC1CCCCC1)C(=O)NN=C(c1ccccc1)c1ccccc1 (stereo not given)	-14%	-29%	-2	-11	-6%
COc1ccc2cc1Oc1ccc(cc1)CC1c3c(cc4c(c3Oc3cc5c(cc3OC)CCN(C)C5C2)OCO4)CCN1C (stereo not given)	5.4µM*	5.4µM*	x	x	x
N#Cc1sc2nc3c(c(-c4cccnc4)c2c1N)CCC3	-16%	x	1	-4	7%
CCCN(CC1CCCO1)C(=O)CCc1nnc(CCc2ccc(OC)cc2)o1 (stereo not given)	-2%	6%	27*	16	-17%
Cc1cc(=O)oc2cc(N3C(=O)CC(Cc4ccccc4)C3=O)ccc12 (stereo not given)	6%	-8%	-3	-21	-1%
CCOC(=O)c1cc(-c2ccc(OC(F)F)cc2)nc2c1c(=O)[nH]c(=O)n2C	17%	18%	-3	-6	6%
SMILES	Pf growth 48h	Pf growth 96h	Cycloheximide cs	Shiga inhibitor	NS1 inh
COc1ccc(C)cc1NC(=O)CCC(=O)Nc1ccc2nc(N3CCN(C)CC3)cc(C)c2c1	u	39%	-2	-3	-6%
CC(C)(C)Cc1nnc(NC(=O)c2ccco2)s1	19%	u	32*	42*	-11%
COc1cccc2sc(NNC(=O)C3=COCCO3)nc12	160%	94%	40*	87*	x
CCCc1cc(C(=O)NC2CCCCC2)no1	105%	31%	62*	61*	-16%
O=C(COC(=O)c1n[nH]c2ccccc12)Nc1ccc([N+](=O)[O-])cc1	0%	14%	10	23*	u
COC(=O)c1sc(NC(=S)NC(=O)c2ccccc2)nc1C	59%	u	26*	-9	-4%
Cc1cc(N2CCN(c3ccccc3F)CC2)nc2cc(O)ccc12	10µM*	0%	25*	95*	-11%
NC(=O)c1ccc(NC(=O)COC(=O)CCC(=O)c2ccc(Cl)cc2)cc1	23%	22%	1	-22	x
Cc1ccc(-n2nnnc2SCn2nnc3ccccc3c2=O)cc1	131%	x	62*	95*	3%
COc1ccccc1OCc1ccc(C(=O)NCc2cccnc2)o1	-1%	0%	-2	-9	-6%
Cc1cccc(C)c1NC(=S)NCCSc1ccc(Cl)cc1	-29%	u	-1	21	x

Screening results (PubChem)
